Screening results deposited in PubChem by National Center for Advancing Translational Sciences (NCATS).
KDM5B inh – inhibitors of human KDM5B histone demethylase. Q9UGL1. KDM5B demethylase, FDH-coupled NADH fluorescence (FDH is formaldehyde dehydrogenase). Potency, µM (titrated, usually from 57.7 µM), actives largely listed as inhibitors. 2.6% of 220,000 active. AID 1347165; note: nearly all actives have a fitted effect of over 70% in size
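Coupled FDH/NAD⁺ fluorescence readout. KDM5BΔAP 200 nM final; compound titration, 10 min RT preincubation; substrate mix 12.5 µM H3K4me3, 25 µM 2-OG, 50 µM Fe(II), 100 µM ascorbate, 0.25 mM NAD⁺, 0.25 U/mL FDH; ΔRFU over 30 min.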
IP6K1 inhibitor – inhibitors of human IP6K1 | Q92551 | IP6K1 kinase, ADP-Glo luminescence, 2 h; active compounds read low | activity change, % (series mostly up to about 58 µM) | 0.81% of 140,000 active | AID 1645851; in the data active = activity change below about -25%
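ADP-Glo luminescence measures ADP made by human IP6K1 during a 2 h RT reaction with ATP/IP6 (mix at 1.3 mM/130 uM); top library doses 57.5 and 19.1 uM final.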
IP6K1 conf – human IP6K1 inhibition, confirmatory | shares compounds with IP6K1 inhibitor | recombinant IP6K1 kinase, ADP-Glo luminescence, 2 h | Potency, µM (doses to about 49 µM), usual class: inhibitors | 13% of 1,200 active; note: nearly all actives have a fitted effect of over 65% in size
Numbers stand for hits; - = inactive; ? = inconclusive; . = no result shown; ! = not active in a repeat. This is a sample that favours compounds with a hit; in the whole collection about 2.8% have one here. Unless noted, calls come from the whole dose curve; as a rule, active = well fitted inhibition curve with a large enough effect; inconclusive = small, poorly fitted or top-dose-only effect; inactive = no such curve, though single readings can be large or run the other way.

SMILES	KDM5B inh	IP6K1 inhibitor	IP6K1 conf
Cc1ccc(-c2cc3nccc(-c4cc([N+](=O)[O-])ccc4O)n3n2)cc1	?	-25	?
CCc1ccccc1NC(=O)CSc1nnc(-c2cc(-c3ccc(Cl)cc3)n[nH]2)n1N	-	.	.
Cc1ccccc1CN1Cc2nc(NCc3cccc(F)c3)ccc2OCC1=O	?	-	.
Cc1noc(C)c1[S+](=O)([O-])NC1CCCN(c2ccc3nnc(-c4ccccc4)n3n2)C1 (stereo not drawn)	.	-	.
CC1CCC2(CC1)N=C(c1cccc(F)c1)C(=S)N2 (stereo not drawn)	-	.	.
Cc1noc(C)c1-c1cc2c(cc(C)n2C)c(-c2cnn(C)c2)n1	-	-	.
CCOc1ccc(CN(CCc2ccc3c(c2)OCO3)Cc2cc(OC)c(OC)cc2OC)cc1	?	-30	-
COc1ccc(CNC(=O)CCc2cn(Cc3cc(C)ccc3C)c3ccccc23)cc1OC	-	-	.
COc1ccc(N2CCN(C(=O)C3CCN(S(=O)(=O)c4cnc[nH]4)CC3)CC2)cc1	-	-28.6	-
O=C(NCc1ccccc1Cl)C1CCN(C(=O)c2ccc(-c3cccs3)cc2)CC1	.	-	.
c1cnc2nc(-c3c[nH]c4ncccc34)[nH]c2c1	?	-44!	?
Cc1nnc2ccc(N3CCN(C(=O)Nc4ccc(Cl)cc4)CC3)nn12	.	-	.
COc1cccc(-c2cc3c(ccn3C(C)C)c(C(=O)NCc3c(C)cc(C)[nH]c3=O)n2)c1	-	-	.
COc1ccc(S(=O)(=O)N2CCC(C(=O)Nc3cc(C(F)(F)F)ccc3Cl)CC2)cc1	-	-43	-
COc1ccc(-c2ccc(C(=O)NC3CC(c4cc(=O)[nH]c(N)n4)C3)o2)cc1 (stereo not drawn)	-	-29.7	?
CCOc1ccc(CNC(=O)C2CCN(S(=O)(=O)c3cn(C)cn3)CC2)cc1	-	-26	-
CC(=O)c1ccc(NC(=O)Cn2ccc3ccc(Cl)cc32)cc1	-	.	.
N[C@H]1CCN2C(=O)c3cc(-c4ccc5c(c4)OCO5)ccc3NC(=O)[C@H]12	?	-30	-
COC(=O)[C@@H]1Cc2c([nH]c3ccccc23)[C@H]2C[C@@H](NCCNC(C)=O)C[C@@H](c3ccc(C(F)(F)F)cc3)N21	-	-	.
CCCCN(CC)C(=O)C1CCC(CNS(=O)(=O)c2cccc3nsnc23)CC1 (stereo not drawn)	-	-30	-
COC[C@H]1C[C@@H](N(C)C)[C@H](O)[C@@H]1O	-	-25	?
COc1nccnc1NC1CCN(C(=O)NCCc2ccccc2)CC1	?	-	.
Oc1ccccc1CN1CCNc2cc(-c3ccccc3)ncc2C1	?	-	.
O=C(Nc1noc2ccccc12)c1c(F)cccc1F	-	-31	?
C#CCNC(=O)c1nc(-c2ccc(Cl)nc2)c2ccccn12	?	-	.
SMILES	KDM5B inh	IP6K1 inhibitor	IP6K1 conf
CC(C)c1nc2ccc(C(=O)NCCCN3CCN(c4cccc(Cl)c4)CC3)cc2o1	?	-34	?
CCc1ccc(S(=O)(=O)c2cnc3ccc(C)cc3c2N2CCOCC2)cc1	-	.	.
COc1ccc(NC(=O)c2cc3n(n2)CC(c2ccc(Br)cc2)OC3)cc1OC (stereo not drawn)	?	-	.
CCN(CC)CCNC(=O)c1ccc(Cn2c(SCc3ccccc3)nc3ccncc32)cc1	-	.	.
COc1ccc(Nc2ccc3nnc(-c4ccc(C)cn4)n3n2)cc1	?	-	.
COc1cccc(-c2noc(CC3CCN(C(=O)COc4cccc(C)c4)CC3)n2)c1	?	-25	-
COC[C@@H]1CCCN1Cc1cn(-c2ccccc2)nc1-c1ccc(OC)cc1F	-	-	.
Clc1cccc(CNc2n[nH]c(-c3ccco3)n2)c1	-	.	.
COc1cccc(CNC(=O)Nc2cc(C(=O)NCc3cccc(F)c3)ccc2N2CCCC2)c1	?	-25.6	-
COc1cc(CN2CCN(S(=O)(=O)c3ccc(F)cc3)CC2)cc(OC)c1OC	?	-34	-
O=C(NC1(c2ccc(F)cc2)CCC1)c1ccccn1	-	.	.
CCOC(=O)C1=C(C)N(Cc2ccc(C(=O)N3CCCCC3)cc2)C(=O)CC1c1cccc(C)c1 (stereo not drawn)	-	-	.
C=CCNC(=O)c1cccc(C(=O)OC)c1	-	.	.
O=C(Nc1ccsc1)N[C@H]1C[C@H]2C(=O)NC[C@@H](CCC(=O)N3CCN(c4ccccn4)CC3)N2C1	?	-	.
CC(C)CCN1CC2(CCCN(S(=O)(=O)N3CCOCC3)C2)CCC1=O (stereo not drawn)	-	-33	-
Cc1noc(C)c1-c1cc2c(c(-c3cccnc3)c1)C(=O)N(C)C2	-	-	.
O=C(NCCc1nc(-c2ccccc2)cs1)c1ccc2nccn2c1	?	-41	?
Cc1ccc(NC(=O)c2ccc(CN3C(=O)NC4(CCOCC4)C3=O)cc2)cc1C	-	-	.
Cc1ccc2oc(C(=O)Nc3ccccc3Cl)cc(=O)c2c1	-	.	.
CCOc1ccccc1NC(=O)n1ncc2cc(Cl)ccc21	-	-37	-
CCc1ccc(OCC(=O)Nc2cccc3ccc(C)nc23)cc1	-	.	.
CCOC(=O)COc1ccc([N+](=O)[O-])cc1-c1ccnc2cc(-c3ccc(C)cc3)nn12	-	-	.
Fc1ccc(OCc2coc(-c3ccccc3)n2)c(Br)c1	-	.	.
C=CC(C)(O)CC/C=C(\C)C(=O)O[C@@H]1[C@@H](O)[C@H](OC(C)(C=C)CC/C=C(\C)C(=O)O[C@@H]2O[C@H](CO)[C@@H](O)[C@H](O)[C@H]2O)O[C@H](CO)[C@H]1OC(=O)/C(C)=C/CCC(C)(O)C=C (stereo partly drawn)	.	-	.
Cn1c(CCC(=O)N2CCCOCC2)nc2cc(S(=O)(=O)N3CCCC3)ccc21	-	-31	-
SMILES	KDM5B inh	IP6K1 inhibitor	IP6K1 conf
CN1CCOc2c(C(=O)NCCc3ccccc3)cc(N3CCOCC3)cc21	?	-	.
CC(C)CC(=O)OC[C@H]1O[C@@](COC(=O)CC(C)C)(O[C@H]2O[C@H](CO)[C@@H](O)[C@H](O)[C@H]2OC(=O)CC(C)C)[C@@H](OC(=O)CC(C)C)[C@@H]1O	.	-	.
Cc1ccc(-c2ccc3nnc(CNC(=O)Cc4cccs4)n3n2)cc1C	?	-	-
O=C1CCCN1CC1CCN(C(=O)c2ccc(N3CCC(CO)C3)nc2)CC1 (stereo not drawn)	?	-	.
O=C(c1cccs1)N1CCC(Nc2cccnc2)C1 (stereo not drawn)	?	-	.
CCOc1ccc(-n2cc(-c3ccccc3)c3c(NC4CCCCC4)ncnc32)cc1	-	-	.
COC(=O)CNC(=O)c1nc(-c2ccc(Cl)nc2)c2ccccn12	?	-	.
CC(C)c1nnc(NC(=O)C2CCN(C(=O)c3ccc(F)cc3)CC2)s1	-	.	.
COc1ccccc1-c1ccc(CN2CCC(N[S+](=O)([O-])c3cccc(C(F)(F)F)c3)C2)cc1 (stereo not drawn)	.	-	.
COc1ccc(N2CCN(C(=O)CN3C(=O)NC4(CCCCC4)C3=O)CC2)cc1	-	-	.
CN(C)c1ccc(C(=C2C=CC(=[N+](C)C)C=C2)c2ccccc2)cc1	.	-42	15µM
C#C[C@]1(O)CC[C@H]2[C@@H]3CCc4cc(OC)ccc4[C@H]3CC[C@@]21C	.	-26.6	?
CC(=O)Nc1ccc(NC(=O)c2cc(-c3ccncc3)cn2Cc2ccccc2C)cc1	?	-	.
COc1ccc(Nc2ccnc(N3CCC(C(=O)NC4CCCC4)CC3)n2)cc1	.	-	.
CCOc1ccc(-c2cnc(NCc3ccc(OC)cc3OC)n2C)cc1	?	-25	-
COc1ccc(NC(=O)N2CCc3c(nc4cc(-c5ccccc5)[nH]n4c3=O)C2)c(OC)c1	?	-	.
CC(C)C[C@@H]1N[C@H](C(=O)NCc2cccs2)Cc2c[nH]c3cccc1c23	?	-	.
